MITF TRPM1 HTS: activators of MITF-driven TRPM1 promoter activity in SK-MEL-5 cells. SK-MEL-5 TRPM1-promoter luciferase, 24 h; % of positive control, neutral wells = 0. activation, % at 12.5 µM. 300,000 tested, 0.75% active. AID 588334;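 active means mean activation of at least 80% with every replicate also reaching 80%; inconclusive means mean reaches 80% but some replicate falls short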;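 further: 0% = neutral control wells and 100% = parthenolide positive control wells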
GAA850 FXN act: activators of GAA850 frataxin (FXN) promoter; HEK293 lucGAA850 FXN promoter luciferase reporter, 24 h; percent of 10 µM SAHA response; activation, % at 6 µM; 360,000 tested, 0.56% active;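 active means activation above the average of all compounds screened plus 3 SD, cutoff fixed separately per campaign, cut at about 7.5% in these data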;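 further: 0% = DMSO wells and 100% = 10 µM SAHA wells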
AHR activator: activators of human aryl hydrocarbon receptor; P35869; AHR-responsive luciferase reporter cells, luminescence; activation, % at 5 µM; 320,000 tested, 2.5% active; in the data active means activation above about 47%;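 further: 0% = vehicle wells and 100% = reference agonist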
esBAF inh: inhibitors of esBAF chromatin remodeling in mouse ES cells | Bmi1-luciferase knock-in reporter, 24 h; 100% = twice the neutral-well signal | reporter increase, % at 12.5 µM | 350,000 tested, 2% active; in the data active means activation above about 40%; inconclusive means no clear call, values can overlap the other calls;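 further: 0% = median of the plate's neutral control wells and 100% = double that signal; a rise in the Bmi1 reporter signal indicates esBAF inhibition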
Wnt bcat act: Wnt/beta-catenin pathway activation | Wnt/beta-catenin reporter cell assay, activator, plate reader | activation, % at 9.35 µM | 300,000 tested, 1.2% active; in the data active means activation above about 30%, passing the limit was not always enough; inconclusive means no clear call, values can overlap the other calls;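 further: 0% = neutral control wells and 100% = positive control wells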
AHR act confirm: human AHR activation, confirmation. 2,300 tested, 87% active. human cells, AHR-responsive luciferase reporter, luminescence. shares compounds with AHR activator. activation, % at 9 µM; in the data active means activation above about 49%;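 further: HepG2 hepatoma cells carrying a DRE-driven firefly luciferase reporter; 0% = vehicle wells and 100% = reference agonist wells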
PXR act counter: counter-screen for AHR activators: human PXR activators; activation, % at 11.6 µM; cell-based PXR reporter, luciferase luminescence; 2,300 tested, 88% active; shares compounds with AHR activator; in the data active means activation above about 11%;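 further: human hepatoma DPX-2 cells expressing full-length human PXR; 0% = DMSO and 100% = reference agonist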
Starred values were filed as active, the others as inactive; ? = inconclusive; · = no result shown. Shown are actives, neighbours in structure and some others; about 4.2% of the full set was active somewhere.

SMILES | MITF TRPM1 HTS | GAA850 FXN act | AHR activator | esBAF inh | Wnt bcat act | AHR act confirm | PXR act counter
CC(=O)N1N=C(c2cccs2)CC1c1cccs1 (stereo unspecified) | -3 | 6 | 2 | -4 | 0 | · | ·
Cc1ccc(C)c(C(=O)O/N=C(\N)c2ccc(Br)cc2)c1 | · | 2 | 95* | 43* | 26 | 118* | 15*
N/C(=N\OC(=O)c1ccccc1[N+](=O)[O-])c1cccnc1 | -2 | 2 | 138* | · | · | 76* | 29*
C[C@@H]1CN([C@H](C)CO)C(=O)Cc2cc(NC(=O)CCC(F)(F)F)ccc2O[C@@H]1CN(C)C(=O)Nc1ccc2c(c1)OCO2 | · | · | · | 0 | · | · | ·
Cc1ccccc1/C=N/Nc1ccnc2cc(Cl)ccc12 | -67 | -3 | 2 | · | 0 | · | ·
CCCc1cc(=O)n2[nH]c(-c3ccc(Br)cc3)cc2n1 | 61 | 3 | 104* | 48* | · | 110* | 47*
Cc1ccc(Nc2nc(C(=O)N3CCC(C(=O)N4CCN(C)CC4)CC3)cs2)cc1 | 15 | 0 | -3 | 8 | 3 | · | ·
N/C(=N\OC(=O)c1cccc(Br)c1)c1ccccn1 | -9 | -2 | 99* | -63 | 5 | 95* | 4
COc1ccc(Cl)cc1Nc1nc(N)c2ccccc2n1 | · | 1 | 105* | 13 | 7 | 115* | 14*
Fc1ccc(/C=N/NC(=S)Nc2cccnc2)cc1 | 6 | -2 | 105* | 18 | 27 | 53* | 19*
CN(CCO)c1c2c(nc3cc(-c4cccc(F)c4)nn13)CCCC2 | · | 7 | 89* | -14 | 40* | 92* | 64*
O=C(NN=Cc1c(O)ccc2ccccc12)c1ccncc1 | · | -10 | · | · | -2 | · | ·
CCCC#Cc1ccc2c(c1)COc1c3ccccc3nn1-2 | 51 | 1 | 109* | 1 | ? | 63* | -2
COc1cccc(NC(=O)N(C)C[C@H]2Oc3cc(/C=C/c4ccccc4)ccc3S(=O)(=O)N([C@@H](C)CO)C[C@@H]2C)c1 | · | · | · | 2 | · | · | ·
Cc1sc(NC(=O)C2CSC3(C)CCC(=O)N23)nc1-c1ccc(F)cc1 (stereo unspecified) | -21 | 2 | 151* | · | -2 | 101* | 151*
O=C(Nc1nc2ccccc2s1)c1ccc([N+](=O)[O-])o1 | -44 | 1 | 1 | · | 20 | · | ·
O=C(C[C@@H]1C=C[C@H](NC(=O)Nc2cc(F)ccc2F)[C@H](CO)O1)Nc1ccc(-c2ccccc2)cc1 | · | · | · | 2 | · | · | ·
CCOC(=O)c1oc2ccccc2c1N | 43 | 4 | 82* | · | 4 | 122* | ·
CCN1[C@@H]2c3ccc(C4=CCCCC4)c(=O)n3C[C@H]1[C@H](CO)[C@H]2C(=O)N1CCc2ccccc2C1 | · | · | · | 4 | · | · | ·
COc1cccc(NC(=O)c2nc(SC)ncc2Cl)c1 | -1 | 2 | 11 | -3 | 2 | · | ·
COc1ccc(NC(=O)c2cccc3c(Br)cccc23)cc1 | 4 | 0 | 93* | 10 | 1 | 121* | ·
O=C(Nc1ccc(Cl)cc1)c1ccc2nsnc2c1 | 67 | 3 | 85* | 109* | -1 | 143* | 12*
CCOCC(=O)Nc1cccc(-c2nc3cccnc3s2)c1C | · | 1 | 88* | 15 | -1 | 107* | ·
COc1ccccc1-c1noc(-c2ccccc2)n1 | 33 | 3 | 122* | · | · | 101* | 26*
COc1ccc(C(=O)Nc2cc3c4c(c2)CC(=O)N4CCC3)cc1 | 23 | -1 | -2 | · | 1 | · | ·
SMILES | MITF TRPM1 HTS | GAA850 FXN act | AHR activator | esBAF inh | Wnt bcat act | AHR act confirm | PXR act counter
CC1CCC/C(=N/NC(=O)c2ccccc2-n2cccc2)C1 (stereo unspecified) | -4 | 0 | 83* | · | -1 | 7 | 11*
Cc1ccc(CCNC(=O)C2CC(c3ccccc3[N+](=O)[O-])=NO2)cc1 (stereo unspecified) | -5 | -1 | 10 | -1 | 0 | · | ·
COc1ccc(N(CCCN2C(=O)c3cccc4cccc(c34)C2=O)C(=O)c2cccc(OC)c2)cc1 | -14 | 4 | 88* | · | 2 | 99* | 119*
CC(C)NC(=O)Nc1ccc2c(c1)C(=O)N([C@H](C)CO)C[C@H](C)[C@@H](CN(C)S(=O)(=O)c1ccc(Cl)cc1)OCCCC[C@@H](C)O2 | · | · | · | 1 | · | · | ·
C[C@H](CO)N1C[C@H](C)[C@H](CN(C)C(=O)Nc2cccc3ccccc23)Oc2ncc(C#Cc3ccc(C(F)(F)F)cc3)cc2C1=O | · | · | · | 3 | · | · | ·
CC(C)NC(=O)Nc1ccc2c(c1)C(=O)N([C@H](C)CO)C[C@@H](C)[C@@H](CN(C)C)O2 | · | · | · | -5 | · | · | ·
O=C(Nc1ccc(Br)cc1)C1OCCc2ccccc21 (stereo unspecified) | -2 | 5 | 103* | · | 7 | 107* | 116*
O=C(C[C@@H]1CC[C@H]2NC[C@@H](O)COC[C@@H]2O1)NCCc1ccccc1 | · | · | · | -3 | · | · | ·
COc1ccccc1NC(=O)c1ccc([N+](=O)[O-])cc1[N+](=O)[O-] | -14 | 0 | 104* | · | 2 | 94* | 29*
CCC(=O)N[C@H]1C=C[C@@H](CC(=O)NCCN2CCCCC2)O[C@@H]1CO | · | · | · | -2 | · | · | ·
CC1CCCN(C(=O)c2cc3c(-c4ccc(Cl)cc4)nn(C)c3s2)C1 (stereo unspecified) | -7 | 0 | 82* | 6 | -3 | 80* | 23*
CC(=O)N(/N=C1\Sc2ccccc2C1=O)c1ccccc1C | 2 | 4 | 90* | 38 | · | 76* | 19*
CC(C)c1ccc(NC(=O)c2ccc(Br)o2)cc1 | 89* | -1 | 99* | · | · | 107* | 35*
COc1ccccc1NC(=O)c1ccc(S(=O)(=O)N(C)C)cc1 | 5 | 2 | 10 | 11 | -4 | · | ·
CCC(=O)Nc1ccc2c(c1)nc(CCNC(=O)c1ccco1)n2C | 0 | -2 | 0 | -2 | -1 | · | ·
Cc1cc(SCC(=O)c2cccs2)nc2c(C)cccc12 | -2 | 3 | 83* | -1 | · | 100* | 65*
COc1ccc(-c2noc(-c3ccc(Br)o3)n2)cc1 | 46 | 5 | 79* | · | 18 | 107* | 17*
O=C(CCn1nc(-c2ccccc2)ccc1=O)N1CCN(c2ccccn2)CC1 | -1 | -1 | 82* | 3 | -2 | 35 | 9
CCCCNc1c(-c2ccc(-c3cccc(Cl)c3)cc2)nc2ccc(Cl)cn12 | 17 | 1 | 79* | 5 | 13 | 33 | 14*
O=C(NCc1ccccn1)c1ccc2ccccc2n1 | 13 | 1 | 91* | 6 | 9 | 86* | 16*
CCS(=O)(=O)Nc1ccc2c(c1)C(=O)N(C)C[C@H](OC)[C@@H](C)CN(CC1CCCCC1)[C@H](C)CO2 | · | · | · | 3 | · | · | ·
O=[N+]([O-])c1cccc2nc(-c3ccccc3)c(-c3ccccc3)nc12 | -2 | 2 | 2 | -5 | -1 | · | ·
